# From PubChem
# SENP8 block-1 = SENP8 protease inhibitors, primary screen, biochemical, luminescence; inhibition, % at 10 µM; Sentrin-specific protease 8 (Homo sapiens), Q96LD8; 1.2% of 330,000 active; purified SENP8, Z-RLRGG-aminoluciferin cleavage; in the data active = inhibition above about 50%
# Target sequence (Q96LD8 whole entry, looked up): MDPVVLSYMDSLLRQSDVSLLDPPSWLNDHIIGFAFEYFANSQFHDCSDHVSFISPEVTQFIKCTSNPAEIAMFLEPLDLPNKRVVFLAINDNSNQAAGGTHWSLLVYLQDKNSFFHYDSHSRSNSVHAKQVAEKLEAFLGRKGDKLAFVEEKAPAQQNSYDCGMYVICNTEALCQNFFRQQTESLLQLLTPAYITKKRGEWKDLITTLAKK
# SENP8 block-2 = human SENP8 protease inhibitors, primary screen, biochemical, fluorescence, Nedd8 protein substrate, uHTS; 0.64% of 360,000 active; inhibition, % at 20 µM; recombinant SENP8; in the data active = inhibition mostly above about 40%, no sharp cut-off; inactive = mostly below about 27%
# SENP7 block = SENP7 protease inhibitors, primary screen, biochemical, luminescence, uHTS; recombinant SENP7, Z-RLRGG-aminoluciferin luminescence, 40 min; inhibition, % at 5 µM; 1.5% of 330,000 active; Sentrin-specific protease 7 (Homo sapiens), Q9BQF6;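 active = inhibition above about 50% at the single test dose, limit read from the data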;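 also: plate controls were DMSO with enzyme for no effect and no enzyme buffer wells for full effect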
# Target sequence (Q9BQF6 706-1050 limits assumed): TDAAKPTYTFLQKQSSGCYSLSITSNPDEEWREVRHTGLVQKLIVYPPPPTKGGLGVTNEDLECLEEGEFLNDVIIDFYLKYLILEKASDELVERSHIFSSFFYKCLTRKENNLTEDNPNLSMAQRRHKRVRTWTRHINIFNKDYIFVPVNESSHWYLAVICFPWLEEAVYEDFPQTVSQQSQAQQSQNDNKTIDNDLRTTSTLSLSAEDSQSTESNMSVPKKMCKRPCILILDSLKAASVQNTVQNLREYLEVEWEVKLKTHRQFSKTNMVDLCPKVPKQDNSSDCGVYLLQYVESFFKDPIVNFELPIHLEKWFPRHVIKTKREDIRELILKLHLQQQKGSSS
# HSP90 refold inh = HSP90 inhibitors, primary screen, cell lysate, luminescence | inhibition, % at 5.6 µM | Rabbit reticulocyte lysate, luciferase refolding luminescence, 3 h | Heat shock protein HSP 90 (rabbit reticulocyte lysate; luciferase refolding) | 0.91% of 290,000 active;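 active = inhibition above the screen-wide mean plus 3 SD, computed separately per campaign, cut at about 16% in these data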;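 also: 0% = DMSO wells and 100% = 60 µM geldanamycin wells; inhibitors lower the luminescence because luciferase stays unfolded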
# SENP6 inh = SENP6 protease inhibitors, primary screen, biochemical, luminescence, uHTS. 1.8% of 330,000 active. Recombinant SENP6 catalytic domain, aminoluciferin luminescence. inhibition, % at 10 µM. Sentrin-specific protease 6 (Homo sapiens), Q9GZR1;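 active = inhibition above about 50% at the single tested dose, limit read from the data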;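 also: plate controls were DMSO wells with enzyme for no effect and DMSO wells lacking enzyme for full effect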
# The depositor's hits bear a star; i = inactive; / = not tested or not shown. The list is not random: actives were taken first. Their share in the collection is about 2.8%.
SMILES,SENP8 block-1,SENP8 block-2,SENP7 block,HSP90 refold inh,SENP6 inh
CN1C(=O)NC(=O)/C(=C/c2ccc([N+](=O)[O-])s2)C1=O,33,58*,6,10,50
CN1CCN(Cc2c(F)cccc2Cl)CC1,3,10,9,-1,-3
Cc1ncc(CNC(=O)N(CCCl)N=O)c(N)n1,-4,1,1,/,0
COc1ccc2c(c1)c(C(=O)O)c(C)n2CC(C)C,1,6,-2,-3,1
C=CCOC(=O)c1ccccc1N,-18,-420,3,/,-11
COc1ccccc1NC(=O)COC(=O)c1cc(C)n(C2CC2)c1C,6,15,-4,/,0
N#CC(C#N)=NNc1ccc(S(N)(=O)=O)cc1,-4,44*,3,7,5
CC(C)(C)n1cc(C(=O)c2ccccc2OCCCF)cn1,-7,-2,8,-4,-15
Cc1ccc2[nH]c(C)c(CCNCc3cccnc3)c2c1,5,-19,3,1,16
COc1ccc(OC)c(N2C(=O)CC(=O)NC2=O)c1,0,8,-2,-1,12
O=c1c2ccccc2[se]n1-c1ccccc1,61*,-11,58*,0,72*
CN1/C(=C\C=C\C2=[N+](C)c3ccc4ccccc4c3C2(C)C)C(C)(C)c2ccccc21,35,/,24,8,59*
Nc1c(C(=O)NC2CCCC2)c2nc3ccccc3nc2n1CC1CCCO1 (stereo not drawn),93*,i,90*,2,92*
COc1cccc(C(=O)C2CCCN(Cc3cccc4c3OCO4)C2)c1 (stereo not drawn),8,13,2,-3,-1
CC(=O)NC1=C(N2CC2C)C(=O)C(NC(C)=O)=C(N2CC2C)C1=O (stereo not drawn),/,65*,/,/,/
COC(=O)C1=C(C(=O)OC)SC2(S1)C(C(=O)OC)=C(C(=O)OC)Sc1c2ssc1=O,/,43*,/,/,/
CCCC(=O)Nc1ccc(N2CCN(CC)CC2)c(Cl)c1,3,14,-3,0,-28
O=C1C(=O)c2ccccc2-c2ccccc21,93*,108*,97*,11,97*
CCCCC1C(=O)NC(=S)N(C)C1=O (stereo not drawn),/,16,/,/,/
CCCCn1c(N)c(C(=O)NCCN2CCOCC2)c2nc3ccccc3nc21,10,-478,9,3,37
O=[N+]([O-])c1ccc(NCc2ccccc2)c2nonc12,21,/,26,0,43
CN1CCN(c2ccc(N)cc2)CC1,11,51*,-2,5,2
CC1=NN(c2ccccc2)C(=O)C1/C=C1\C(=O)NC(=O)N(c2cc(C)cc(C)c2)C1=O (stereo not drawn),-1,40*,4,7,10
C[n+]1c2ccccc2nc2ccc(NCCO)cc21,71*,90*,41,6,81*
CCOC(=O)CNC(=O)N1Cc2cc(N3CCOCC3)ccc2-n2nncc2C1,/,16,/,/,/
SMILES,SENP8 block-1,SENP8 block-2,SENP7 block,HSP90 refold inh,SENP6 inh
CC1Oc2cc3c(-c4c(O)cc(O)c5c(O)c6c(cc45)OC(C)C(C)C6=O)c(O)cc(O)c3c(O)c2C(=O)C1C (stereo not drawn),7,89*,16,-1,28
Cc1nn(C2CCOC(C)(C)C2)c2c1C(c1ccc3c(c1)OCO3)SCC(=O)N2 (stereo not drawn),6,-15,11,2,-11
CC(=Nc1ccc2c(c1)CCC2)c1c(O)n(C)c(=O)n(C)c1=O,0,11,4,/,-1
COC(=O)C1C=C2c3cccc4[nH]cc(c34)CC2N(C)C1 (stereo not drawn),38,/,18,8,54*
COc1ccc(NC2Oc3cc4c(cc3C(c3cc(OC)c(OC)c(OC)c3)C2C)OCO4)cc1 (stereo not drawn),/,52*,/,/,/
N#CC(C#N)=Cc1ccc(C=C(C#N)C#N)cc1,/,-6,/,49*,/
CCCCn1c(NC(=O)c2ccc(Br)o2)c(C(=O)OCC)c2nc3ccccc3nc21,62*,-372,14,3,75*
CCOc1ccc(-c2cc(C)[n+](CCN3CCOCC3)c(-c3ccc(OCC)cc3)c2)cc1,0,-407,0,2,-8
CN1/C(=C\C=Nc2ccccc2)C(C)(C)c2ccccc21,3,-15,2,-3,1
COCCCn1c(-c2ccc(OC)cc2)cc(C(=O)NC2CCCCCCC2)c1C,-12,-3,-2,4,-24
Cc1cc2c(C(C)C)c(O)c(O)c(C=O)c2c(O)c1-c1c(C)cc2c(C(C)C)c(O)c(O)c(C=O)c2c1O,/,39*,/,-9,/
Nc1c(C(=O)NCCN2CCOCC2)c2nc3ccccc3nc2n1Cc1ccccc1,0,-425,6,2,25
CCCC(=O)NC1=C(N2CC2)C(=O)C(NC(=O)CCC)=C(N2CC2)C1=O,/,66*,/,/,/
N#CC(c1cccnc1)N1CCOCC1 (stereo not drawn),-9,2,-4,16*,13
CN(C)C(Cc1ccccc1)C(=O)c1ccccc1 (stereo not drawn),1,2,1,-4,-1
CC(C)C[C@H]1C(=O)N2CCC[C@H]2[C@]2(O)O[C@](NC(=O)[C@@H]3C=C4c5cccc6[nH]cc(c56)C[C@H]4N(C)C3)(C(C)C)C(=O)N12,36,-396,21,/,51*
CN(C)C(=O)Nc1cccc(OC(=O)N(C)C)c1,-7,3,2,2,-6
Cc1ccc(NP(=O)(c2ccccc2)c2nc3ccccc3s2)cc1 (stereo not drawn),-4,-1,2,-3,4
C[C@]12CC[C@@H]3c4ccc(O)c(O)c4CC[C@H]3[C@@H]1CC[C@@H]2O,13,45*,4,2,-2
O=C(O)c1ccc2c(c1)C1C(Cl)C(Sc3ccccc3[N+](=O)[O-])CC1C(c1cccc([N+](=O)[O-])c1)N2 (stereo not drawn),/,49*,/,5,/
COc1cc(C2c3cc4c(c(O)c3CC3COC(=O)C32)OCO4)cc(OC)c1OC (stereo not drawn),/,6,/,/,/
C=CCN1C(=O)NC(=O)/C(=C/c2c(CCN(C)C(=O)c3ccccc3)cc3c(c2OC)OCO3)C1=O,-1,54*,-8,-1,-20
Nc1ccccc1C(=O)OCC(=O)c1ccc2c(c1)OCCO2,95*,-140,98*,1,95*
Cc1ccc(-n2c(O)c(/C=N/Nc3ccccc3)c(=O)[nH]c2=O)cc1C,-12,/,-11,1,-3
CCN1/C(=C/C=C/C2=[N+](CC)c3ccccc3C2(C)C)C(C)(C)c2ccccc21,/,41*,/,/,/
Fc1ccc(Cn2nnnc2C(c2ccc(F)cc2)N2CC=C(c3ccc(F)cc3)CC2)cc1 (stereo not drawn),7,10,1,-3,2
Cc1[nH]n(-c2ccccc2)c(=O)c1C(c1ccc([N+](=O)[O-])cc1)c1c(C)[nH]n(-c2ccccc2)c1=O,3,90*,20,10,12
